Only some compounds are listed: those with a hit (about 10% of all), similar ones and a draw of the others.
HP1b binding inh: HTS for Inhibitors of HP1-beta Chromodomain Interactions with Methylated Histone Tails; AlphaScreen HP1-beta / biotin-H3K9me3 peptide binding; AID 540317, 2011; Potency, µM (titrated, usually from 114 µM), without a hit: at the top dose activity change, negative = inhibition, actives largely listed as inhibitors; 0.56% of 390,000 active; also: potency is read from the fitted curve at half-maximal effect; nearly all actives have a fitted effect of over 70% in size
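AlphaScreen: HP1-beta (50 nM) preformed 30 min with biotin-H3(1-18)K9me3 peptide (50 nM) in PBS pH 7.4, 0.01% Tween-20. Compound added for 30 min at RT, then streptavidin donor/nickel chelate acceptor beads (10 ug/mL) for 30 min.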
BAZ2B inh: qHTS Assay for Inhibitors of BAZ2B. 4.4% of 360,000 active. AID 504333, 2011. Potency, µM (highest dose often 114 µM), for inactives: at the top dose activity change, negative = inhibition, actives largely listed as inhibitors. AlphaScreen BAZ2B-H3K14Ac peptide displacement; also: potency is read from the fitted curve at half-maximal effect; % is scaled to controls: 0 for no effect and ±100 for the full control effect; nearly all actives have a fitted effect of over 60% in size
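AlphaScreen displacement: compounds (up to 110uM) incubated 30 min at room temperature with a preformed 50 nM BAZ2B/50 nM biotinylated H3K14Ac peptide complex in PBS pH 7.4 with Tween-20. Donor and acceptor beads at 10 ug/mL final added, 20 min light-protected before reading.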
CtBP-E1A blk: qHTS Assay for Inhibitors of the CtBP/E1A Interaction. CtBP / adenovirus E1A interaction (AlphaScreen). AlphaScreen GST-E1A/His-CtBP binding, 1536-well; hits give low values. activity change, % (test concentration not listed). 0.49% of 340,000 active; in the data active = activity change below about -65%; inconclusive = mostly about -30% to -63%; also: % is scaled to controls: 0 for no effect and ±100 for the full control effect
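Homogeneous bead-based format: GST-tagged E1A captured on glutathione donor beads, His-tagged CtBP on nickel acceptor beads; compounds precede bead addition by 2 h at 37 °C.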
Six1-Eya2 inh: qHTS Assay for Inhibitors of the Six1/Eya2 Interaction; 0.56% of 360,000 active; Homeobox protein SIX1 (Homo sapiens) + Protein phosphatase EYA2 (Homo sapiens), …; activity change, % (no concentration beside the values); AlphaScreen GST-Six1/His-Eya2 binding, biochemical; hits give low values; in the data active = activity change below about -65%; inconclusive = mostly about -30% to -63%; also: % is scaled to controls: 0 for no effect and ±100 for the full control effect
Target sequence (O00167 whole entry, looked up): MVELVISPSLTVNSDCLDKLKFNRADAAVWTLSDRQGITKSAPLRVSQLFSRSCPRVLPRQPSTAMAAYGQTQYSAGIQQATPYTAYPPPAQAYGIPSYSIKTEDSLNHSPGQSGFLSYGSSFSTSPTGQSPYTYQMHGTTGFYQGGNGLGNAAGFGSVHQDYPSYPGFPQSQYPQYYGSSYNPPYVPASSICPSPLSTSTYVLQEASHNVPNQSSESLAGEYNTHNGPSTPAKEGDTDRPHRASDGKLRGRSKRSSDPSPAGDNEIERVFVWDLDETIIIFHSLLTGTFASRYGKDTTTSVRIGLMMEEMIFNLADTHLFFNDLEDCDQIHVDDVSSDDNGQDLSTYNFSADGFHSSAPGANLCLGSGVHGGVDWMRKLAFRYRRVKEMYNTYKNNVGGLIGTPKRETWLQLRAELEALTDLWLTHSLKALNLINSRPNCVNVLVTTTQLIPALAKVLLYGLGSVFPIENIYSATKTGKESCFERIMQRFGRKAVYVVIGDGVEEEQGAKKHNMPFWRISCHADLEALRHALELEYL
Target sequence (Q15475 whole entry, looked up): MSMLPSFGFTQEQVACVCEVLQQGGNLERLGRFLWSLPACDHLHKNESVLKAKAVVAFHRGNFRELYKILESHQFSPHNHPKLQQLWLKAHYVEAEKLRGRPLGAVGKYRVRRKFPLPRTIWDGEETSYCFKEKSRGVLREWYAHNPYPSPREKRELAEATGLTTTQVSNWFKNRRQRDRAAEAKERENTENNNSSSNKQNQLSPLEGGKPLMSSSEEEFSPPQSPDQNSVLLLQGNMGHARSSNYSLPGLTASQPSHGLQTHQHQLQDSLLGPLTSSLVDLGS
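GST-Six1 + His-Eya2 (5X stock: 250/500 nM); Tris pH 8.0, 300 mM NaCl, 0.05% BSA, 0.02% Tween 20; GSH donor/Ni acceptor beads; 1 h 37 °C dark; AlphaScreen readout.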
G9a block: qHTS Assay for Inhibitors of Histone Lysine Methyltransferase G9a; AID 504332, 2011; Potency, µM (doses to about 102 µM), inactives show at the highest dose activity, negative = inhibition, actives largely listed as inhibitors; G9a H3K9 monomethylation, AlphaScreen, 2 h; 8.8% of 350,000 active; Histone-lysine N-methyltransferase EHMT2 (Homo sapiens), Q96KQ7; also: potency is read from the fitted curve at half-maximal effect; % is scaled to controls: 0 for no effect and ±100 for the full control effect; nearly all actives have a fitted effect of over 75% in size
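Readings reflect AlphaScreen signal from monomethyl-H3K9 antibody detection. HMT at 20 nM; substrate b-H3K9 500 nM; cofactor SAM 20 uM; 2 h RT reaction; compounds tested as titrations in qHTS with 15 min preincubation.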
JMJD2A Tudor: qHTS Assay for Inhibitors of JMJD2A-Tudor Domain; 4.4% of 390,000 active; Potency, µM (top dose mostly 114 µM), inactives show at the top dose activity change, negative = inhibition, hits mostly inhibitors; AlphaScreen JMJD2A-Tudor / H3K4me3 peptide binding; also: potency is read from the fitted curve at half-maximal effect; % is scaled to controls: 0 for no effect and ±100 for the full control effect; nearly all actives have a fitted effect of over 50% in size
* hit, by the source's call; u = inconclusive; x = no result shown; ! = not confirmed by another sample; [ ] = dose if it differs, or a comment. Unless noted, calls follow the shape of the dose curve; as a rule, active = well fitted inhibition curve with a large enough effect; inconclusive = small, poorly fitted or top-dose-only effect; inactive = no such curve, though single readings can be large or run the other way.

SMILES | HP1b binding inh | BAZ2B inh | CtBP-E1A blk | Six1-Eya2 inh | G9a block | JMJD2A Tudor
COc1ccc(CN2CCCC(C(=O)N3CCCC3)C2)c(OC)c1 (stereo not drawn) | 50µM* | 50µM* | -5 | 5 | -2% | 0.89µM*
CCC1CCCCN1Cc1cn2c(-c3ccc(Br)cc3)nnc2s1 (stereo not drawn) | 35%[57 µM] | -1% | x | x | -30%[59 µM] | -2%
Cc1ccc(NC(=O)CSCC(=O)Nc2cccc(S(=O)(=O)N3CCCCCC3)c2)cc1 | 23% | -7% | x | 6 | 7%[12.7 µM] | -28%
Cc1ccc(-c2nc(S(=O)(=O)c3ccc(C)cc3)c(SCC(N)=O)o2)cc1 | 29% | 3% | -2 | 7 | 25µM* | -12%
Cn1c(=O)c(=O)n(C)c2cc(S(=O)(=O)N3CCCC3C(=O)Nc3cccc(F)c3)ccc21 (stereo not drawn) | 32% | -1% | x | x | -29%[59 µM] | -11%
COC(=O)N/N=C/c1cc(C)n(-c2cccc3ccccc23)c1C | u | 79µM* | -3 | -12 | -17%[59 µM] | u
COc1cccc(N2CCN(C3C(=O)c4ccccc4N3C(C)=O)CC2)c1 (stereo not drawn) | 21% | -37% | x | x | -6%[59 µM] | -19%
N#Cc1c(Cl)nc(-c2ccncc2)nc1-c1ccccc1 | 50% | 79µM* | x | 9 | 28µM* | u
Cc1ccccc1C(=O)NCC(=O)OC(C(=O)Nc1cc(C(F)(F)F)ccc1Cl)c1ccccc1 (stereo not drawn) | x | x | x | x | x | -18%
CC1CC(C)(C)NC(=S)N1CC(=O)NCc1ccc(Cl)cc1 (stereo not drawn) | 11% | -4% | -3 | 2 | 28µM* | -14%
COc1cc2cc(CNc3ccc(C)cc3)c(=O)n(CC(=O)Nc3ccc(F)cc3F)c2cc1OC | 11% | -12% | x | x | u | -19%
COc1ccc2c(c1)CCc1c(C(=O)Nc3ccccc3C(F)(F)F)noc1-2 | 58% | -1% | x | x | -50%[59 µM] | -15%
Cc1ccc(-c2csc(NC(=O)Cc3ccc(F)cc3)n2)o1 | u | -33% | 0 | -5 | 10µM* | -32%
O=C(CSCc1cnn(-c2ccccc2)c1-n1cccc1)NCC1CCCO1 (stereo not drawn) | 23% | -1% | -3 | -6 | 50µM* | -7%
Cc1onc(-c2ccccc2Cl)c1C(=O)NCCn1c(C)cc2ccccc21 | 16% | -9% | -12 | -23 | 50µM* | -24%
CCC(C)n1c(=N)c(C(=O)NC2CCCCC2)cc2c(=O)n3ccccc3nc21 (stereo not drawn) | 32% | 3% | x | x | -1%[59 µM] | -12%
CSc1cccc(Nc2ccc(S(=O)(=O)N3CCOCC3)cc2[N+](=O)[O-])c1 | -14% | u | x | u | u | u
NS(=O)(=O)c1ccc(N/C=C\C(=O)c2ccc(F)cc2)cc1 | 12% | -13% | -25 | -12 | 5% | -4%
O=S(=O)(c1ccc2ccccc2c1)N1CCN(c2ccc(O)cc2)CC1 | u | x | x | u | x | 35µM*
COc1cccc(CN2CCN(Cc3[nH]c4ccccc4c3C)CC2CCO)c1 (stereo not drawn) | 2% | 35µM* | -9 | -9 | u | u
CCOc1ccc(-n2c(=O)c3c4c(sc3n(Cc3cccc(Cl)c3)c2=O)CCCC4)cc1 | 26% | -10% | x | x | -2%[59 µM] | 0%
O=C(Cn1cc(S(=O)(=O)Cc2cccc(Cl)c2)c2ccccc21)Nc1ccccc1Cl | 21% | -1% | x | x | -2%[59 µM] | -13%
NS(=O)(=O)c1ccc(Nc2nc(-c3cccc([N+](=O)[O-])c3)cs2)cc1 | 2% | -20% | -7 | -17 | 40µM* | -21%
Cc1cc(NC(=O)C2CCN(S(=O)(=O)c3ccc4[nH]c(=O)oc4c3)CC2)ccc1Br | 13% | -9% | x | x | 5%[59 µM] | -17%
O=C(NCCOc1ccc(F)cc1)C1CCC(=O)N(CCN2CCOCC2)C1 (stereo not drawn) | -11% | -34% | 26 | -5 | 45µM* | 2%
SMILES | HP1b binding inh | BAZ2B inh | CtBP-E1A blk | Six1-Eya2 inh | G9a block | JMJD2A Tudor
O=C(N/N=C/c1ccoc1)c1ccc(Cl)cc1 | 14% | -35% | -17 | -15 | 45µM* | -16%
CCC(C(=O)NC1CCCCC1)n1c(SCc2cccc(C)c2)nc2ccncc21 (stereo not drawn) | 10% | 0% | 0 | -1 | 50µM*! | -31%
Cc1cccc(NC(=S)NCc2ccccn2)c1 | 33% | -29% | -4 | -12 | 71µM* | u
Cn1nc(C(F)(F)F)c(C#N)c1N1CCN(c2ccccn2)CC1 | -3% | 1% | 1 | 0 | 9% | 50µM*
Cc1ccc(-c2csc(-c3cc4c([nH]c3=O)CC(c3ccccc3)CC4=O)n2)cc1 (stereo not drawn) | 15% | 79µM* | x | x | 2.5µM* | 89µM*
O=S1(=O)N=C(Oc2cccc(-c3ccccc3)c2)c2ccccc21 | x | x | x | x | x | -13%
O=C(CCCc1ccccc1)Nc1ccc(S(=O)(=O)N2CCOCC2)cc1 | 45% | -17% | 3 | -1 | x | 3%
CCOC(=O)c1cccc(NC(=O)CCc2c(C)nc3cc(-c4ccc(Cl)cc4)nn3c2C)c1 | 28% | -15% | x | x | -19%[59 µM] | -10%
Cc1ccccc1C(=O)Nc1nnc(S(=O)(=O)N2CCCCC2)s1 | 44% | -3% | 1 | -2 | -24% | -2%
O=C(c1cnn(C(=O)COc2ccccc2F)c1)c1cc(F)ccc1O | 40% | u | 1 | -1 | -8% | -29%
CCN1CCN(CCCN(Cc2ccco2)C(=S)Nc2ccc(C)c(Cl)c2)CC1 | 27% | -29% | -5 | -13 | 35µM* | -24%
Cc1ccc(C2C(C#N)=C3N=C(N)c4ccccc4N3C3=C2C(=O)CCC3)cc1 (stereo not drawn) | 6% | 50µM* | -3 | -4 | u | u
CCCC[C@@H]1C=C(C(=O)O)[C@H](c2ccc(C)cc2)N1S(=O)(=O)c1ccc(C)cc1 | 16% | x | -1 | 2 | x | -12%
CC(=O)Nc1ccc(N=Cc2c(O)ccc3ccccc23)cc1 | 1% | -25% | x | 1 | 1.8µM* | -27%
Cc1cccc(Nc2ccc(S(=O)(=O)N3CCOCC3)cc2[N+](=O)[O-])c1 | u | u | u | u | u | 10µM*
COC(=O)c1cc2nc(-c3ccc(OC)c(OC)c3)cc(C(F)(F)F)n2n1 | 19% | 25% | -13 | -10 | 6%[59 µM] | -16%
